# Data as given in PubChem BioAssay.
# The source made the active and inactive calls.
# Columns and labels:
# [1] = system: Human papillomavirus type 1a protein E7 (residues 44-93); assay: small molecules binding HPV E7 44-93 – biochemical, small-molecule microarray, residues 44-93, 635 nm fluorescence, primary screen (AID 1108); details: fluorescence 635 nm, higher = more signal;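 also: E7 fragment applied at 1 µg/mL in TBST for 1 h at 4 C; score combines spot fluorescence with its signal to noise ratio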
# [2] = hepatitis C replication reporter changes, two-sided – Huh7 cells, luciferase reporter, HCV replication inhibitor project, primary screen (AID 1109); details: Huh7 HCV replicon luciferase reporter, 48 h; higher = more signal;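 also: huh7 hepatoma cells harbouring a luciferase neomycin HCV replicon reporter; luciferase luminescence as measure of HCV replicon replication; test concentration not given here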
# [3] = molecular target: Left-right determination factor 2 (Homo sapiens) (UniProt O00292); assay: small molecules binding LEFTY2 protein – biochemical, small-molecule microarray, 635 nm fluorescence scan, primary screen (AID 1110); details: higher = more signal
# Sequence of Left-right determination factor 2 (Homo sapiens) (O00292 whole entry, looked up): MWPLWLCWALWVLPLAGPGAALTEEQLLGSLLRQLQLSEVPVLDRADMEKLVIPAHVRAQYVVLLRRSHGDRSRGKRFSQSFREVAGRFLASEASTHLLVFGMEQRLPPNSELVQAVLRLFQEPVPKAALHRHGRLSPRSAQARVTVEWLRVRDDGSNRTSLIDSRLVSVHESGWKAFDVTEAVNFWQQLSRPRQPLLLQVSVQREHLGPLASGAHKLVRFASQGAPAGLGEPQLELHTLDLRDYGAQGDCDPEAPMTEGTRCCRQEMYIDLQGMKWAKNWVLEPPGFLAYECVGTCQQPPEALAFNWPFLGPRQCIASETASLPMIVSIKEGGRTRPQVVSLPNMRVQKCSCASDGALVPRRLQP
# [4] = molecular target: Calmodulin-1 (Homo sapiens) (UniProt P0DP23); assay: small molecules binding calmodulin-1 with EGTA – biochemical, small-molecule microarray, Cy5-labelled CALM1, profiling panel (AID 1111); details: Cy5-CALM1 binding fluorescence, higher = more signal;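 also: labelled calmodulin applied in Tris saline Tween buffer holding calcium plus EGTA and DTT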
# [5] = molecular target: Calmodulin-1 (Homo sapiens) (UniProt P0DP23); assay: small molecules binding Ca-loaded calmodulin-1 – biochemical, small-molecule microarray, Cy5-labelled CALM1, plus calcium, artefact control for SMM control-protein annotation, profiling panel (AID 1112); details: Cy5-CALM1 binding fluorescence, higher = more signal;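 also: score merges spot fluorescence with signal to noise from triplicate slides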
# [6] = probe aWnt5a binding to arrayed compounds – biochemical, biotinylated probe, 635/667 nm fluorescence, primary screen (AID 1113); details: small-molecule microarray, higher = more signal;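 also: score merges 667 nm fluorescence intensity with signal-to-noise per printed feature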
# [7] = probe aShh binding to arrayed compounds – biochemical, biotinylated probe, 635/667 nm fluorescence, primary screen (AID 1114); details: small-molecule microarray, higher = more signal;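 also: probe is biotin-labelled aShh protein from a stem cell growth factor screen; measures binding of labelled protein to compounds printed on the slide; score merges feature fluorescence at 667 nm with signal-to-noise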
# [8] = probe aNog binding to arrayed compounds – biochemical, biotinylated probe, 635/667 nm fluorescence, primary screen (AID 1115); details: small-molecule microarray, higher = more signal;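 also: probe is biotinylated aNog protein used at 0.15 µg/mL for 1 h at 4 C; z-score combines 667 nm fluorescence of each spot with its signal to noise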
# [9] = molecular target: Torsin-1A-interacting protein 1 (Homo sapiens) (UniProt Q5JTV8); assay: compound microarray binding of lysate hLAP1 – cell lysate, small-molecule microarray, COS7 lysate, 635/667 nm fluorescence, primary screen (AID 1116); details: 635 nm fluorescence, higher = more signal
# Sequence of Torsin-1A-interacting protein 1 (Homo sapiens) (Q5JTV8 whole entry, looked up): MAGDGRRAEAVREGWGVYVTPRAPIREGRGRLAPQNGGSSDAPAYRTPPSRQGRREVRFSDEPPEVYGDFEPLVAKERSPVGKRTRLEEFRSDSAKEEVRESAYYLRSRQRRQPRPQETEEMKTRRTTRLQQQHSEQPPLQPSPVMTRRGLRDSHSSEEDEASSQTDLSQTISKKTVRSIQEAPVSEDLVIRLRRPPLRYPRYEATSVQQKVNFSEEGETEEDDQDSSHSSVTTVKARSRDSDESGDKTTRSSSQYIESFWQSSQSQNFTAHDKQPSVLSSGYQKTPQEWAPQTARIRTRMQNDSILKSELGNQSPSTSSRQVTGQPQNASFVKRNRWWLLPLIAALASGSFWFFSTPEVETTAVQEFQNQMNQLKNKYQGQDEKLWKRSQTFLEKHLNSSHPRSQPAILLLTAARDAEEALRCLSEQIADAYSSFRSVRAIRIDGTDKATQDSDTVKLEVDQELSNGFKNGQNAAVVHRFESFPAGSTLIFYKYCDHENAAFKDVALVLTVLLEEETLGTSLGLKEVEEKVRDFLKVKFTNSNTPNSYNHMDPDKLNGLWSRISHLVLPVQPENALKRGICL
# [10] = molecular target: Alpha-bungarotoxin (Bungarus multicinctus) (UniProt P60615); assay: compounds binding labelled alpha-BTX control protein – biochemical, small-molecule microarray, Alexa647 label, 635/667 nm fluorescence, artefact control for SMM control protein annotation, profiling panel (AID 1117); details: alpha-BTX-A647 binding fluorescence, higher = more signal
# Sequence of Alpha-bungarotoxin (Bungarus multicinctus) (P60615 whole entry, looked up): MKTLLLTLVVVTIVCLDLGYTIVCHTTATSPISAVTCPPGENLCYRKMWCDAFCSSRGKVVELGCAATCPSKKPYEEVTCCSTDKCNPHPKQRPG
# Albumin (Bos taurus) = Albumin (Bos taurus) (UniProt P02769); assay: compounds binding labelled BSA control protein – biochemical, small-molecule microarray, Alexa647 label, 635/667 nm fluorescence, artefact control for SMM control protein annotation, profiling panel (AID 1118); details: BSA-A647 binding, fluorescence 635 nm, higher = more signal;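 also: score merges 667 nm emission intensity and signal-to-noise per printed compound spot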
# Sequence of Albumin (Bos taurus) (P02769 whole entry, looked up): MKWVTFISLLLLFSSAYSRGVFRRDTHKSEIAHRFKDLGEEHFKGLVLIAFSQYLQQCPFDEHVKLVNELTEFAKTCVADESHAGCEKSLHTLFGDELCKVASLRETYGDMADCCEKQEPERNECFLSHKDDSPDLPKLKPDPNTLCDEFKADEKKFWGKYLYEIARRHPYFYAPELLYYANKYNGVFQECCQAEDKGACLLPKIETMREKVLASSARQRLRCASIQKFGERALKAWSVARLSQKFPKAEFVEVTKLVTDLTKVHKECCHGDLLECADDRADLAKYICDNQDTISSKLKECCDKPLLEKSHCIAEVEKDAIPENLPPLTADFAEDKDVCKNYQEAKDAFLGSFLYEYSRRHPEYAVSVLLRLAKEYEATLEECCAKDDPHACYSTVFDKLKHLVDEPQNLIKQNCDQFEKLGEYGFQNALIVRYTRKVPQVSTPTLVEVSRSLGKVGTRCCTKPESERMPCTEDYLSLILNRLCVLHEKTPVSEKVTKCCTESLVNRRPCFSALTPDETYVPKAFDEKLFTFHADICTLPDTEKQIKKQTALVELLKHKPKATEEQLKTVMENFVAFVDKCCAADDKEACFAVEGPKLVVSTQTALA
# [11] = probe aXIP binding to arrayed compounds – biochemical, NeuroSMM set, 635/667 nm fluorescence, primary screen (AID 1119); details: small-molecule microarray, higher = more signal, called active from +8 up or from −8 down;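 also: probe is the protein aXip251-270 applied at 1 µg/mL to compound-printed slides; binding of probe to printed compounds measured as 667 nm fluorescence plus signal to noise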
# [12] = probe aNOTCH3 binding on compound microarray – biochemical, small-molecule microarray, 635/667 nm fluorescence, primary screen (AID 1120); details: higher = more signal;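 also: probe is a biotin-tagged antibody raised against NOTCH3 rather than NOTCH3 protein; score merges spot fluorescence near 667 nm with spot signal to noise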
# [13] = probe aNOTCH2 binding on compound microarray – biochemical, small-molecule microarray, 635/667 nm fluorescence, primary screen (AID 1121); details: higher = more signal;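 also: score merges feature fluorescence read at 667 nm with its signal to noise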
# [14] = molecular target: Carbonic anhydrase 2 (Homo sapiens) (UniProt P00918); assay: compounds binding carbonic anhydrase 2 – biochemical, small-molecule microarray, Alexa647-labelled CAII, profiling panel (AID 1122); details: CAII-A647 binding fluorescence, higher = more signal
# [15] = COS7 lysate on small-molecule microarray, probe aHis, 635 nm (AID 1123); details: COS7 cell lysate, fluorescence, higher = more signal;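 also: z-score combines 667nm fluorescence intensity with signal-to-noise per printed compound spot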
# [16] = probe aLAP1 signal on lysate-treated microarray – cell lysate, small-molecule microarray, COS7 lysate, primary screen (AID 1124); details: probe aLAP1, fluorescence, higher = more signal;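 also: lysate comes from COS7 cells expressing LAP1 and is applied at 0.3 µg/mL; score merges spot fluorescence near 667 nm with signal-to-noise over triplicate slides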
# Sam68 (KHDRBS1) = assay: compounds binding KHDRBS1 protein – biochemical, small-molecule microarray, 635 nm fluorescence, primary screen (AID 1125); details: higher = more signal;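 also: score merges 667 nm channel intensity with signal to noise over triplicate slides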
# [17] = system: Chordin-like protein 2 (CHRDL2); assay: compounds binding chordin-like 2 – biochemical, small-molecule microarray, 635 nm fluorescence, primary screen (AID 1126); details: fluorescence 635 nm, higher = more signal;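 also: printed compound slides probed with Chrdl2 protein at 4 µg/mL for 1 h at 4 C; score merges 667 nm emission intensity with signal to noise over three replicate slides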
# [18] = molecular target: Concanavalin-A (Canavalia ensiformis) (UniProt P02866); assay: compounds binding concanavalin A lectin – biochemical, small-molecule microarray, Alexa647 label, 635 nm, artefact control for SMM control protein annotation, primary screen (AID 1127); details: ConA-A647 binding fluorescence, higher = more signal;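 also: z combines 667 nm emission intensity with signal-to-noise across three replicate slides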
# Sequence of Concanavalin-A (Canavalia ensiformis) (P02866 whole entry, looked up): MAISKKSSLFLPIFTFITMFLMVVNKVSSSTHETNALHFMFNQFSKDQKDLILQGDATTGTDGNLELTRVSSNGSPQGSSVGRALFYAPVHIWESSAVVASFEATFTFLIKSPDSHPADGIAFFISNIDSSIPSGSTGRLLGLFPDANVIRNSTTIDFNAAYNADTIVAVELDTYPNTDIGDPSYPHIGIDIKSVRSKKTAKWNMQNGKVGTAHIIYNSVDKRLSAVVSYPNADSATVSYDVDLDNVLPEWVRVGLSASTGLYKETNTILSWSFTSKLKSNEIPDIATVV
structure (smiles),measurement,setting,value
CCOC(=O)[C@H](CC(C)C)NC(=O)CCC1CC(OC(=O)NCc2ccc3c(c2)OCO3)CC2(CCCC(COC(=O)NCCCN3CCCC3=O)O2)O1 (stereo not given in full),composite z-score,[1],1.26
same,z-score,[2],-0.584
same,composite z-score,[3],0.563
same,composite z-score,[4],0.542
same,composite z-score,[5],-0.348
same,composite z-score,[6],-0.0519
same,composite z-score,[7],-0.0073
same,composite z-score,[8],-0.158
same,composite z-score,[9],0.0469
same,composite z-score,[10],0.758
same,composite z-score,Albumin (Bos taurus),-0.0359
same,composite Z-score,[11],-0.0273 (inactive)
same,composite z-score,[12],0.0196
same,composite z-score,[13],-0.108
same,composite z-score,[14],0.0039
same,composite z-score,[15],0.659
same,composite z-score,[16],0.178
same,composite z-score,Sam68 (KHDRBS1),1.33
same,composite z-score,[17],0.325
same,composite z-score,[18],1.08
COC(=O)CC=C[C@@H](C)[C@@H](C=NO[C@@H](C)c1cn([C@H](CO)Cc2ccccc2)nn1)OC,composite z-score,[1],0.939
same,z-score,[2],0.0629
same,composite z-score,[3],0.499
same,composite z-score,[4],-1.04
same,composite z-score,[5],-1.48
same,composite z-score,[6],-0.0944
same,composite z-score,[7],-0.138
same,composite z-score,[8],0.15
same,composite z-score,[9],-0.0644
same,composite z-score,[10],-0.027
same,composite z-score,Albumin (Bos taurus),0.943
same,composite Z-score,[11],-0.452 (inactive)
same,composite z-score,[12],-0.0069
same,composite z-score,[13],-0.103
same,composite z-score,[14],-0.225
same,composite z-score,[15],-0.274
same,composite z-score,[16],0.137
same,composite z-score,Sam68 (KHDRBS1),0.695
same,composite z-score,[17],0.664
same,composite z-score,[18],-0.61
O=C1CCCC=C1C(O)CCOC(c1ccccc1)(c1ccccc1)c1ccccc1 (stereo not given),composite z-score,[1],-1
same,z-score,[2],-3.22
same,composite z-score,[3],0.13
same,composite z-score,[4],-0.428
same,composite z-score,[5],-0.131
same,composite z-score,[6],-0.0161
same,composite z-score,[7],-0.366
same,composite z-score,[8],0.0195
same,composite z-score,[9],-0.462
same,composite z-score,[10],-0.28
same,composite z-score,Albumin (Bos taurus),0.404
same,composite Z-score,[11],0.142 (inactive)
same,composite z-score,[12],-0.158
same,composite z-score,[13],-0.169
same,composite z-score,[14],-0.252
same,composite z-score,[15],-0.447
same,composite z-score,[16],-0.146
same,composite z-score,Sam68 (KHDRBS1),-1.52
same,composite z-score,[17],-0.0466
same,composite z-score,[18],-0.542
CC(C)=CCCC(C)=CCON=C1C[C@@H](O)[C@@H](O)[C@@H]2[C@@H]3C(=O)N(c4ccc(F)cc4F)C(=O)[C@@H]3CC[C@H]12,composite z-score,[1],1.36
same,z-score,[2],0.19
same,composite z-score,[3],0.621
same,composite z-score,[4],-0.0184
same,composite z-score,[5],-0.778
same,composite z-score,[6],-0.124
same,composite z-score,[7],0.0668
same,composite z-score,[8],-0.379
same,composite z-score,[9],0.153
same,composite z-score,[10],0.39
same,composite z-score,Albumin (Bos taurus),0.477
same,composite Z-score,[11],-0.356 (inactive)
same,composite z-score,[12],0.164
same,composite z-score,[13],-0.0662
same,composite z-score,[14],0.514
same,composite z-score,[15],1.31
same,composite z-score,[16],0.402
same,composite z-score,Sam68 (KHDRBS1),1.24
same,composite z-score,[17],0.812
same,composite z-score,[18],0.629
